Source: PubChem BioAssay (several laboratories)
Compounds with a hit are over-represented: about 7% of the library has one in this group of screens.
AHR activator: human AHR activation | P35869 | activation, % at 5 µM | AHR-responsive luciferase reporter cells, luminescence | AID 2796 | 320,000 tested, 2.5% active; in the data active = activation above about 47%;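 note: 0% = vehicle wells and 100% = reference agonist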
NR3A LBD binder: modulators (binders) of human NR3A ligand-binding domain; NR3A LBD differential scanning fluorimetry, Tm shift; 0% = protein alone, 100% = glycine-bound protein; Tm shift relative to glycine control, % at 25 µM; 340,000 tested, 2.5% active;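 active = melting temperature shift of at least 10% of the positive control shift, at one fixed dose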
KLK7 zymogen act: activates the human kallikrein-7 zymogen; AID 652039; 370,000 tested, 0.9% active; activation, % at 7 µM; purified proKLK7, EDANS-DABCYL substrate fluorescence; 100% is mature enzyme control, 0% vehicle;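 active = activation above the mean of all tested compounds plus 3 SD, computed per campaign excluding outliers beyond control limits, cut at about 13% in these data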
Target sequence (P49862 whole entry, looked up): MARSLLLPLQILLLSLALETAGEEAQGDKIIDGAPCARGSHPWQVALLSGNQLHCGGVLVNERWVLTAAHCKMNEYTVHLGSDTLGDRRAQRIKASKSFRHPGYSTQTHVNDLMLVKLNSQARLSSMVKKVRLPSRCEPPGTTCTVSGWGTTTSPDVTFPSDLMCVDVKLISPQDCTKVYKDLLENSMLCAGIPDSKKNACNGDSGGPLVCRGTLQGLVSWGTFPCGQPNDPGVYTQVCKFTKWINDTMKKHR
rCAG binder: binds r(CAG) RNA repeats. r(CAG) RNA repeat, TO-PRO-1 dye displacement fluorescence. inhibition, % at 3 µM. 370,000 tested, 1.3% active. AID 651821;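 active = inhibition above the plate cutoff, the mean of all test compounds on that plate plus 3 SD, cut at about 35% in these data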;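 note: 0% = DMSO alone and 100% = 100 µM mitoxantrone as full dye displacement; higher means more dye released from RNA so lower well fluorescence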
ADAM17 inh: inhibits human ADAM17; recombinant ADAM17, EDANS/DABCYL FRET peptide cleavage; inhibition, % at 6.95 µM; 370,000 tested, 0.83% active;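 active = inhibition above the mean of compounds lying between control limits plus 3 SD, set per campaign, cut at about 8.5% in these data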;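 note: 0% = DMSO-only wells as the low control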
ADAM10 inh: inhibitors of human ADAM10 | 370,000 tested, 0.62% active | recombinant ADAM10, EDANS/DABCYL FRET peptide cleavage, 3 h | inhibition, % at 7 µM;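 active = inhibition above a per-campaign cutoff equal to the mean of compounds falling between control-based bounds plus 3 SD, cut at about 20% in these data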;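 note: 0% = DMSO wells while the 100% control is not disclosed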
Target sequence (O14672 214-748 limits assumed): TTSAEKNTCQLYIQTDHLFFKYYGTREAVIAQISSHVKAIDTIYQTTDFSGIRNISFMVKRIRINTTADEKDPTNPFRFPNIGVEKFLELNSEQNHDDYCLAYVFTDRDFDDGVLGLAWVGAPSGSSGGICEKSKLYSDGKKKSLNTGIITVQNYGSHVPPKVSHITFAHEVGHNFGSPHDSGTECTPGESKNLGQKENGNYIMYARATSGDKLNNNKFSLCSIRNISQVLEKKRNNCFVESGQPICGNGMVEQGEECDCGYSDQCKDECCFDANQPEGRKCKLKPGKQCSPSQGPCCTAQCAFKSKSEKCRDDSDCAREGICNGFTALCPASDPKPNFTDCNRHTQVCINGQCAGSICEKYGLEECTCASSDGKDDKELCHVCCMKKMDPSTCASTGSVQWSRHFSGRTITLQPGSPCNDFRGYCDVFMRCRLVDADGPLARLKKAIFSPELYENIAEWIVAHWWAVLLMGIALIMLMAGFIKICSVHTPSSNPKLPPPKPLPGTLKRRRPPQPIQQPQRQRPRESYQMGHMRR
rCAG bind conf: r(CAG) RNA repeat binding, confirmation; shares compounds with rCAG binder; TO-PRO-1 dye displacement fluorescence; inhibition, % at 3 µM; 4,300 tested, 70% active;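 active = inhibition above a per-plate cutoff, the mean inhibition of sample wells plus 3 SD, cut at about 35% in these data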;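 note: loss of TO-PRO-1 fluorescence as compound displaces dye from 1x1 AA loop RNA; 0% = DMSO only wells and 100% = 100 µM mitoxantrone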
DNA CAG counter: disrupts DNA CAG TO-PRO-1 complex, flagging rCAG hits; d(CAG) DNA oligo TO-PRO-1 dye displacement, fluorescence; inhibition, % at 3 µM; AID 652068; 4,300 tested, 94% active; shares compounds with rCAG binder;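 active = inhibition above its plate's cutoff, the mean test-well inhibition plus 3 SD, cut at about 4.8% in these data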;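 note: 0% = DNA dye mix with DMSO and 100% = 100 µM mitoxantrone; hits displace the dye from DNA and so lower well fluorescence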
An asterisk follows results filed as active; i = inactive; nt = not tested or not shown.

SMILES | AHR activator | NR3A LBD binder | KLK7 zymogen act | rCAG binder | ADAM17 inh | ADAM10 inh | rCAG bind conf | DNA CAG counter
CC(C)c1ccc(NC(=O)Nc2nc(C(N)C3CCCCC3)cs2)cc1 (stereo not given) | nt | nt | 0.4 | 34.6* | 3.2 | 10.0 | 20.8 | 5.5*
FC(F)(F)c1ccccc1Cc1c(-c2ccco2)nc2ccc(Br)cn12 | nt | nt | -0.4 | 39.3* | -5.4 | -3.3 | 5.5 | 2.4
Cc1nc(NC(=O)COc2ccccc2)sc1C(=O)Nc1cccc(Cl)c1 | 31.5 | 7.0 | 0.8 | 9.1 | 4.2 | 10.3 | nt | nt
COc1cccc(/C=C2/SC(=S)N(CCCC(=O)Nc3ccc(O)cc3)C2=O)c1 | -16.9 | 1.1 | 0.1 | 10.1 | 2.9 | 15.3 | nt | nt
Oc1ccc(C[C@H]2CN([C@@H](Cc3ccccc3)CN3CCC[C@@H]3CN3C(=S)NC[C@@H]3Cc3ccccc3)C(=S)N2CC2CCCCC2)cc1 | nt | nt | -0.2 | 11.9 | 1.6 | -16.9 | nt | nt
O=C(Nc1ccccc1C(=O)Nc1ccccc1C(=O)O)c1ccccc1 | 2.6 | -1.8 | 0.4 | 72.8* | -4.2 | 7.0 | 66.5* | 25.9*
CCc1ccc(Cn2c(=O)n(Cc3ccc(C(=O)NCCCOC)cc3)c(=O)c3ccccc32)cc1 | nt | nt | 1.1 | 8.1 | -7.1 | -7.4 | nt | nt
Cc1cccc(NC(=O)c2cc3ccccc3o2)c1 | 8.0 | -1.3 | -0.1 | 2.9 | 2.8 | 8.3 | nt | nt
Cc1c(NC(=O)c2ccccc2NS(=O)(=O)c2ccc(Br)cc2)c(=O)n(-c2ccccc2)n1C | -0.1 | -6.4 | 0.3 | 41.8* | -0.5 | 1.4 | 46.9* | 13.9*
COc1cc(C=Nn2c(-c3ccc(F)cc3)n[nH]c2=S)ccc1OCc1ccccc1 | nt | nt | 0.3 | 49.9* | -2.3 | -1.3 | 52.5* | 16.9*
O=C(NC1CC1)c1cc(-c2ccco2)nc2ccccc12 | nt | -0.9 | nt | nt | nt | nt | nt | nt
O=C(CSc1nnc(Cc2cccs2)n1-c1ccccc1)Nc1ccccc1-c1ccccc1 | nt | nt | 0.6 | 2.9 | 2.7 | 6.5 | nt | nt
Cc1cc(OCC(=O)N[C@@H](CSCc2ccccc2)C(=O)O)c2c(C)c(C)c(=O)oc2c1 | -0.3 | -3.2 | 5.5 | 49.3* | -124.7 | i | 53.6* | 12.7*
O=C(O)CCCCN1C(=O)/C(=C\c2ccc(OCc3ccccc3)c(OCc3ccccc3)c2)SC1=S | -0.3 | -6.9 | -5.2 | 5.8 | -1.0 | -13.1 | nt | nt
Cc1cc(NC(=O)CSc2sc3c(O)cc(=O)[nH]c3c2C#N)ccc1Br | 27.7 | 2.4 | -1.4 | 51.2* | -3.8 | -9.5 | 59.3* | 31.5*
O=c1oc2ccccc2cc1-c1cn2cccnc2n1 | 15.8 | 1.1 | -4.2 | 2.9 | -112.6 | i | nt | nt
CCOc1cc(/C=N/Nc2ccc(S(=O)(=O)Nc3ccccc3C(=O)O)cc2[N+](=O)[O-])cc(Cl)c1O | nt | nt | 0.6 | 66.7* | 1.6 | 3.2 | 92.9* | 73.5*
CN(C(=O)c1cccc(NC(=O)Cc2ccc(NC(=O)C3CCN(C(=O)CCc4ccccc4)CC3)cc2)c1)C1CCCC1 | nt | nt | 1.0 | 7.9 | 1.1 | 8.1 | nt | nt
CN1c2ccccc2C(O)=C(C(=S)Nc2ccc(F)c(Cl)c2)S1(=O)=O | 51.5* | 26.7* | 0.2 | 81.5* | 1.7 | -0.4 | 71.8* | 32.2*
CCN(C(=O)CSc1nc2cc(C(=O)O)ccc2c(=O)n1Cc1ccccc1)c1ccccc1 | 1.2 | -1.8 | 0.0 | 38.2* | -1.9 | -1.9 | 53.3* | 15.9*
COc1cc2c(cc1OC)C(c1c(Cl)cccc1Cl)=NCC2 | nt | nt | 3.6 | 1.0 | 1.1 | -15.0 | nt | nt
O=C(NC1CCCCN(Cc2cccc(Cl)c2)C1=O)c1ccc(F)c(F)c1 (stereo not given) | nt | nt | -0.5 | 1.1 | -2.7 | -13.1 | nt | nt
COc1ccc(CNC(=S)Nc2ccccc2)cc1Cl | -0.4 | -4.0 | -0.6 | 1.4 | 0.4 | -0.2 | nt | nt
COC(=O)C1CN(C2CC2)CCS(=O)(=O)N1Cc1cn(Cc2ccccc2)nn1 (stereo not given) | nt | nt | 0.3 | 2.0 | -0.3 | -5.1 | nt | nt
CCOC(=O)c1c(NC(=O)C2C3C=CC(C3)C2C(=O)O)sc2c1CCC(CC)C2 (stereo not given) | -3.4 | -2.0 | 0.2 | 38.3* | 4.6 | 0.0 | 64.1* | 23.6*
SMILES | AHR activator | NR3A LBD binder | KLK7 zymogen act | rCAG binder | ADAM17 inh | ADAM10 inh | rCAG bind conf | DNA CAG counter
COc1ccc(C(=O)OCC(=O)c2ccc(C3CCCCC3)cc2)cc1 | 0.4 | 3.6 | -0.1 | 1.7 | -1.4 | -0.8 | nt | nt
Cc1c(Cc2ccccc2)c(=O)oc2cc(OCC(=O)NC(Cc3ccc(Cl)cc3)C(=O)O)ccc12 (stereo not given) | 0.1 | -16.8 | -1.0 | 52.3* | -252.8 | i | 66.0* | 24.6*
CCOC(=O)c1c(NS(=O)(=O)c2cccc(OC)c2)sc2c1CCC2 | -2.9 | -6.7 | 0.0 | 59.9* | -1.6 | -3.3 | 68.6* | 22.7*
Brc1ccc(N/N=C(/N=Nc2nn[nH]n2)c2ccccc2)cc1 | -2.5 | 4.3 | 0.1 | 95.3* | -1.0 | 8.8 | 92.1* | 66.5*
CCCC(=O)N1CCC(NS(=O)(=O)c2ccc3c(c2)CCN3C(C)=O)CC1 | nt | nt | -0.3 | 0.4 | -4.8 | -14.6 | nt | nt
Cc1onc(-c2ccccc2Cl)c1C(=O)Nc1ccc(S(=O)(=O)Nc2nccs2)cc1 | 3.5 | -2.3 | -0.1 | 41.3* | -1.6 | 2.2 | 37.2* | 12.7*
O=C1NC(=Nc2cccc(O)c2)S/C1=C\c1cccc([N+](=O)[O-])c1 | -1.8 | 13.4* | -0.7 | 47.5* | -0.1 | 14.6 | 33.3 | 10.9*
Cc1c(-c2ccccc2)nnn1-c1ccc(F)c(Cl)c1 | nt | nt | -0.3 | 2.1 | 0.8 | 9.0 | nt | nt
CC1OC(Oc2ccc3ccc(=O)oc3c2-c2c(O)ccc3cc(Oc4ccc5ccc(=O)oc5c4)c(=O)oc23)C(O)C(O)C1O (stereo not given) | 2.5 | -4.7 | 6.6 | 38.2* | -26.9 | -52.4 | 24.5 | 8.7*
O=C(Nc1scc(-c2ccccc2)c1C(=O)O)c1ccc(F)cc1 | 3.0 | -10.2 | -0.1 | 35.7* | -0.7 | 3.4 | 23.2 | 5.0*
COc1ccc(CC(=O)Nc2cc(S(=O)(=O)Nc3ccc(OC)cc3)ccc2OC)cc1 | 5.4 | -5.6 | 0.1 | 5.8 | 4.0 | 16.6 | nt | nt
Cc1ccc2[nH]c(C)c(/C=N/Nc3nc4ccccc4s3)c2c1 | 65.0* | 24.3* | -1.1 | 64.6* | 2.1 | -13.2 | 46.7* | 26.3*
COc1ccc([C@@H]2CC=C(C(=O)O)[C@H](c3ccc(Cl)cc3)N2S(=O)(=O)c2ccc(C)cc2)cc1OC | 1.0 | -1.7 | -0.2 | 57.5* | -0.2 | -12.9 | 34.1 | 9.3*
